RPL19A-GFP yeast = yeast TOR pathway RPL19A-GFP modulation. S. cerevisiae RPL19A-GFP strain, flow cytometry, 3 h; stronger effect = lower value. percent response vs DMSO, % at 10 µM. AID 2025. 0.3% of 330,000 active;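 active = percent response vs DMSO below 50%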;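 note: median channel GFP fluorescence of the barcoded RPL19A-GFP strain; ratio of sample median GFP to plate DMSO average so 100% = DMSO; lower means less RPL19A-GFP as with rapamycin TOR inhibition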
MEP2 TOR yeast = modulators of TOR pathway MEP2-GFP in S. cerevisiae | 0.51% of 330,000 active | S. cerevisiae MEP2-GFP strain, flow cytometry GFP, 3 h; 100% = DMSO control level | GFP response vs DMSO, % at 10 µM | AID 2016;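 active = GFP response versus DMSO above a set limit, roughly screen mean plus 3 SD, cut at about 180% in these data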;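 note: median GFP fluorescence of the barcode-gated MEP2-GFP cells per well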
LAP4 TOR yeast = alters LAP4-GFP fluorescence in TOR pathway yeast screen; S. cerevisiae LAP4-GFP multiplex, flow cytometry GFP, 3 h; median GFP as percent of DMSO wells; GFP response vs DMSO, % at 10 µM; 0.34% of 320,000 active;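 active = GFP response vs DMSO above a set limit, about the screen mean plus 3 SD, cut at about 150% in these data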
AGP1 TOR yeast = alters AGP1-GFP fluorescence in TOR pathway yeast screen; S. cerevisiae AGP1-GFP multiplex flow cytometry, 3 h; GFP as percent of DMSO wells; GFP response vs DMSO, % at 10 µM; 0.02% of 320,000 active;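 active = GFP response relative to DMSO above a set limit, near screen average plus 3 SD, cut at about 150% in these data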;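 note: median GFP channel fluorescence of the gated AGP1 strain per well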
CIT2-GFP yeast = alters CIT2-GFP fluorescence in TOR pathway yeast screen. GFP response vs DMSO, % at 10 µM. AID 2029. S. cerevisiae CIT2-GFP strain, flow cytometry, 3 h; 100 means same as DMSO wells. 0.065% of 320,000 active;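 active = GFP response relative to DMSO above a set limit, near the screen mean plus 3 SD, cut at about 150% in these data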;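 note: ratio of well median GFP fluorescence to mean of DMSO wells on the plate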
LAP4 cherry2 = reconfirmed LAP4-GFP TOR pathway modulator in yeast; S. cerevisiae LAP4-GFP strain, flow cytometry GFP, 3 h; GFP response vs DMSO, % at 10 µM; 20% of 590 active; shares compounds with LAP4 TOR yeast;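 active = GFP signal as percent of the solvent control above about 150%, meaning raised reporter expression, limit read from the data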;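 note: ratio of well median GFP fluorescence to plate DMSO mean so 100% = DMSO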
MEP2-GFP pick2 = reconfirmed MEP2-GFP TOR pathway modulator in yeast | GFP response vs DMSO, % at 10 µM | AID 2622 | shares compounds with LAP4 TOR yeast | S. cerevisiae MEP2-GFP strain, flow cytometry GFP, 3 h | 10% of 590 active;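 active = GFP signal above 150% of the solvent control wells, that is a rise of more than half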;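 note: median channel GFP fluorescence of all gated yeast cells per well; ratio of median GFP to plate DMSO average so 100% = DMSO level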
RPL19A GFP CP2 = reconfirmed modulator of RPL19A-GFP TOR reporter in yeast; S. cerevisiae RPL19A-GFP strain, flow cytometry GFP, 3 h; stronger effect = lower value; 100% means same as DMSO wells; shares compounds with LAP4 TOR yeast; AID 2623; GFP response vs DMSO, % at 10 µM; 3% of 590 active;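 active = under 65% GFP response relative to DMSO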;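 note: median GFP channel fluorescence per well over the all cells gate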
CIT2 GFP CP2 = reconfirmed modulator of CIT2-GFP TOR reporter in yeast; S. cerevisiae CIT2-GFP strain, flow cytometry GFP, 3 h; DMSO control wells read 100%; GFP response vs DMSO, % at 10 µM; shares compounds with LAP4 TOR yeast; AID 2624; 8% of 590 active;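 active = GFP response vs DMSO above about 150%, limit read from the data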;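 note: median green fluorescence per well over all gated yeast cells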
AGP1 GFP CP2 = yeast AGP1-GFP TOR reporter modulation, second cherry pick; shares compounds with LAP4 TOR yeast; S. cerevisiae AGP1-GFP strain, flow cytometry GFP, 3 h; percent response vs DMSO, % at 10 µM; 590 tested, under 10 active; AID 2643;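 active = over 150 percent of DMSO response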;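 note: median GFP channel fluorescence over all cells without mother daughter split; sample median GFP divided by mean DMSO control so 100% equals DMSO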
s288c autofluor = yeast s288c autofluorescence artifact, counter-screen; shares compounds with LAP4 TOR yeast; fluorescence change (kMESF span) at 33 µM; S. cerevisiae s288c, 520 nm autofluorescence, flow cytometry, 3 h; stronger effect = higher value; zero means same as solvent-only cells; 610 tested, under 10 active;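 active = fluorescence span over the dose series, or activity score, above about 33, limit read from the data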
s288c autofl DR = counter-screen for autofluorescence of TOR hits in yeast s288c; S. cerevisiae s288c parental, compound autofluorescence, flow cytometry, 3 h; fluorescence change (span) at 33 µM; shares compounds with LAP4 TOR yeast; 110 tested, under 10 active;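 active = fluorescence change span, or the activity score built from it, above 25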
TORC1 bypass gr = compounds blocking wildtype yeast growth but not TORC1 bypass cells; shares compounds with LAP4 TOR yeast; S. cerevisiae BY4741 spot growth rating, 48-72 h; stronger effect = lower value; growth rating (0-3) at 30 µM; 120 tested, under 10 active; AID 504456;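 active = growth rating at most 1 for wild type yeast while the TORC1 bypass strain still grows fully, rated 3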
Numbers without * were called inactive; [ ] = another dose, or the depositor's remark. This is a sample that favours compounds with a hit; in the whole collection about 0.92% have one here.

`O=c1c(-c2cccc([N+](=O)[O-])c2)[n+]([O-])c2ccccc2n1O` gave RPL19A-GFP yeast 74, MEP2 TOR yeast 141, LAP4 TOR yeast 94, AGP1 TOR yeast 28 and CIT2-GFP yeast 112.
For O=C1c2ccccc2NC(c2ccccc2O)N1O (stereo unspecified) the results were RPL19A-GFP yeast 102, MEP2 TOR yeast 100, LAP4 TOR yeast 93, AGP1 TOR yeast 91 and CIT2-GFP yeast 95.
For CCCCN1C[C@H](Cc2ccccc2)[C@@H](CC(=O)NCc2ccc(OC)cc2)C1=O the results were RPL19A-GFP yeast 88, MEP2 TOR yeast 141, LAP4 TOR yeast 159*, AGP1 TOR yeast 102, CIT2-GFP yeast 101, LAP4 cherry2 97, MEP2-GFP pick2 100, RPL19A GFP CP2 102, CIT2 GFP CP2 106 and AGP1 GFP CP2 105.
`COc1cccc(/C=c2\sc3nc(-c4cccs4)nn3c2=O)c1OC` gave RPL19A-GFP yeast 114, MEP2 TOR yeast 105, LAP4 TOR yeast 113, AGP1 TOR yeast 117 and CIT2-GFP yeast 113.
For O=C(CCc1ccncc1)N1CCCC(Nc2ccc(F)c(F)c2)C1 (stereo unspecified) the results were RPL19A-GFP yeast 99, MEP2 TOR yeast 102, LAP4 TOR yeast 97, AGP1 TOR yeast 106 and CIT2-GFP yeast 103.
`CC(=O)OC[C@]12CC[C@H]3[C@@](C)(CC[C@H]4C(C)(C)CCC[C@]34C)[C@@H]1C[C@H](C1=CC(=O)O[C@@H]1OC(C)=O)O2` gave RPL19A-GFP yeast 95, MEP2 TOR yeast 104, LAP4 TOR yeast 155*, AGP1 TOR yeast 80, CIT2-GFP yeast 105, LAP4 cherry2 210*, MEP2-GFP pick2 173*, RPL19A GFP CP2 98, CIT2 GFP CP2 172*, AGP1 GFP CP2 100 and s288c autofluor 4.4.
For Cc1nc2ccc(NC(=O)c3oc4ccc(F)cc4c3C)cc2s1 the results were RPL19A-GFP yeast 261, MEP2 TOR yeast active, LAP4 TOR yeast 884*, AGP1 TOR yeast 266*, CIT2-GFP yeast active, LAP4 cherry2 96, MEP2-GFP pick2 105, RPL19A GFP CP2 100, CIT2 GFP CP2 90, AGP1 GFP CP2 94 and s288c autofluor 0.
Screening Cc1c(C(=O)c2ccccc2C(=O)O)sc2ccccc12 returned RPL19A-GFP yeast 103, MEP2 TOR yeast 107, LAP4 TOR yeast 106, AGP1 TOR yeast 103 and CIT2-GFP yeast 90.
CC(C)(C)C1C/C(=C/c2ccccn2)C(=O)/C(=C/c2ccccn2)C1 (stereo unspecified) was read as RPL19A-GFP yeast 99, MEP2 TOR yeast 97, LAP4 TOR yeast 162*, AGP1 TOR yeast 80, CIT2-GFP yeast 84, LAP4 cherry2 181*, MEP2-GFP pick2 98, RPL19A GFP CP2 104, CIT2 GFP CP2 106, AGP1 GFP CP2 96 and s288c autofluor 0.
Cn1c(=O)c(C(=O)NCC2CCCO2)c(O)c2ccccc21 (stereo unspecified) was read as RPL19A-GFP yeast 96, MEP2 TOR yeast 85, LAP4 TOR yeast 97, AGP1 TOR yeast 84 and CIT2-GFP yeast 59.
For Cc1ccccc1C(=O)NNC(=S)NC(=O)c1ccc(Cl)cc1Cl the results were RPL19A-GFP yeast 91, MEP2 TOR yeast 108, LAP4 TOR yeast 182*, AGP1 TOR yeast 104, CIT2-GFP yeast 104 and s288c autofluor 0.4.
For COc1cc(NC(=O)N[C@@H](Cc2c[nH]c3ccccc23)C(=O)O)c(C(=O)O)cc1OC the results were RPL19A-GFP yeast 106, MEP2 TOR yeast 108, LAP4 TOR yeast 90, AGP1 TOR yeast 101 and CIT2-GFP yeast 103.
`Cc1cc(Nc2ccccc2)nc(NCc2ccccc2)n1` gave RPL19A-GFP yeast 102, MEP2 TOR yeast 107, LAP4 TOR yeast 92, AGP1 TOR yeast 98 and CIT2-GFP yeast 112.
Screening CC1CCCC(NC(=O)CN(C)CC(=O)Nc2cccc(F)c2)C1C (stereo unspecified) returned RPL19A-GFP yeast 80, MEP2 TOR yeast 155, LAP4 TOR yeast 172*, AGP1 TOR yeast 134, CIT2-GFP yeast 127, LAP4 cherry2 99, MEP2-GFP pick2 100, RPL19A GFP CP2 100, CIT2 GFP CP2 97 and AGP1 GFP CP2 99.
Screening O=C(COC(=O)CNC(=O)c1ccccc1Cl)NC1CC1 returned RPL19A-GFP yeast 99, MEP2 TOR yeast 99, LAP4 TOR yeast 97, AGP1 TOR yeast 101 and CIT2-GFP yeast 102.
Screening CC(C)(C)n1nc(-c2ccc(F)cc2)c2c(N)ncnc21 returned RPL19A-GFP yeast 48*, MEP2 TOR yeast 105, LAP4 TOR yeast 178*, AGP1 TOR yeast 92, CIT2-GFP yeast 51, LAP4 cherry2 137, MEP2-GFP pick2 136, RPL19A GFP CP2 48*, CIT2 GFP CP2 61, AGP1 GFP CP2 86, s288c autofluor -0.4, s288c autofl DR 0.29 and TORC1 bypass gr 3.
CC1CCN(C(=O)C(=O)c2cn(CC(=O)N3CCCC3)c3ccccc23)CC1 was read as RPL19A-GFP yeast 96, MEP2 TOR yeast 114, LAP4 TOR yeast 101, AGP1 TOR yeast 104, CIT2-GFP yeast 159*, LAP4 cherry2 99, MEP2-GFP pick2 101, RPL19A GFP CP2 98, CIT2 GFP CP2 110 and AGP1 GFP CP2 97.
Screening S=C(NCCc1ccccc1)NC1CCCCCC1 returned RPL19A-GFP yeast 107, MEP2 TOR yeast 95, LAP4 TOR yeast 111, AGP1 TOR yeast 101 and CIT2-GFP yeast 105.
